Screening results from PubChem BioAssay.
This is a sample that favours compounds with a hit; in the whole collection about 7.4% have one here.
ELG1 genotoxic = qHTS screen for small molecules that induce genotoxicity in human embryonic kidney (HEK293T) cells expressing luciferase-tagged ELG1 | HEK293T ELG1-luciferase reporter, luminescence, 16 h | Potency, µM (doses to about 46 µM), for inactives: top-dose activity change, positive = activation, hits mostly activators | 330,000 tested, 1.3% active; further: % of control where 0% means no effect; nearly all actives have a fitted effect of over 60% in size
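Genotoxic stress is detected as increased luminescence from luciferase-tagged ELG1 in HEK293T cells, measured with ONE-Glo after a 16 hr treatment at 37 °C.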
FLuc counter = qHTS profiling assay for firefly luciferase inhibitor/activator using purifed enzyme and Km concentrations of substrates (counterscreen for miR-21 project) | Luciferin 4-monooxygenase (Photinus pyralis), P08659 | purified FLuc, Km substrates, luminescence inhibition | Potency, µM (highest dose often 57.5 µM), without a hit: top-dose activity change, negative = inhibition, hits mostly inhibitors | 360,000 tested, 6.9% active;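 further: plate controls were vehicle for no effect and reference inhibitor for full effect; nearly all actives have a fitted effect of over 55% in size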
Target sequence (P08659 whole entry, looked up): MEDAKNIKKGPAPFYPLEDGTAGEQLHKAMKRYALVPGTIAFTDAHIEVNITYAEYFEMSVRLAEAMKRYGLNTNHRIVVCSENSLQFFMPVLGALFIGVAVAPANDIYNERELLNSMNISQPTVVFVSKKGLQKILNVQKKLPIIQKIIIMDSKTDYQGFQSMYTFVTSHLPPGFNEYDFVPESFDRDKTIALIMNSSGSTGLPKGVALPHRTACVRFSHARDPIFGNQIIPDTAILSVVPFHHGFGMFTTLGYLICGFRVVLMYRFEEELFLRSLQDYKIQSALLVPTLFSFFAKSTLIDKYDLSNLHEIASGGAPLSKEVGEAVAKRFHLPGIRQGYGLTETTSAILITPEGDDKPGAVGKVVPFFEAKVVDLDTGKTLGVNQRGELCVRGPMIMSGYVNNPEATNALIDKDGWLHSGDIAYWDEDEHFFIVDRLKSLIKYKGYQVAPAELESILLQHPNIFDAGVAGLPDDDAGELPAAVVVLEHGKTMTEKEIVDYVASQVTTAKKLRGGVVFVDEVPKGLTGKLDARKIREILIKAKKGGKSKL
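Purified P. pyralis luciferase (10nM final) with 10uM D-luciferin and 10uM ATP (Km levels) in 50mM Tris acetate pH 7.5, 10mM Mg acetate, 0.01% Tween-20, 0.05% BSA; qHTS 6-point titration, ~60 µM downward; luminescence read.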
Rab9 promoter act = qHTS Assay for Rab9 Promoter Activators; Huh7 Rab9 promoter-luciferase reporter, luminescence, 24 h; Potency, µM (top dose mostly 9.22 µM), inactives show at the top dose activation, negative = inhibition, usual class: activators; 320,000 tested, 2.8% active; further: % of control where 0% means no effect; nearly all actives have a fitted effect of over 60% in size
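Luminescence read-out: Huh7 cells stably expressing Rab9-luciferase, treated 24 h with compound at 37 °C, then lysed with luciferase reagent for 10 min at ambient before reading.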
NPC1 promoter act = qHTS Assay for NPC1 Promoter Activators; Potency, µM (doses to about 9.22 µM), for inactives: top-dose activation, actives largely listed as activators; AID 485313, 2010; 320,000 tested, 2.4% active; Huh7 NPC1 promoter luciferase reporter, 24 h; further: % of control where 0% means no effect; nearly all actives have a fitted effect of over 60% in size
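Stably transfected Huh7 (NPC1 promoter→luciferase), 1500 cells/well in Opti-MEM + 10% FBS, 2 h settle, then compound 24 h at 37 °C. Luminescence after 10 min with Amplite reagent.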
SMN2 splice up = qHTS Assay for Enhancers of SMN2 Splice Variant Expression | Potency, µM (highest dose often 46.1 µM), for inactives: at the highest dose activity change, positive = activation, actives largely listed as activators | AID 1458, 2008 | HEK293 SMN2-luciferase splicing reporter, luminescence, 30-36 h | 210,000 tested, 2.8% active; further: % of control where 0% means no effect; nearly all actives have a fitted effect of over 55% in size
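HEK293 cells carry an SMN2 […]–luciferase reporter in which exon 7 inclusion puts luciferase in frame. Cells were plated 10-12 h before compound addition, then incubated 30-36 h at 37C. ONE-Glo luminescence was read; sodium butyrate at 4.5 mM final served as control.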
The depositor's hits bear a star; ? = inconclusive; nt = no result shown; [ ] = another dose, or the depositor's remark. The call rests on the fitted dose curve; in most records, active means well fitted curve in the direction sought with a large enough effect; inconclusive means small, poorly fitted or top-dose-only effect, or another doubt; inactive means no such curve, though single readings can be large; an effect the other way counts as inactive or inconclusive. Potency means the concentration at half of the fitted maximal effect.

SMILES | ELG1 genotoxic | FLuc counter | Rab9 promoter act | NPC1 promoter act | SMN2 splice up
O=S(=O)(c1ccccc1)N1CCC2(CCN(c3cccc(-c4ccccc4)c3)CC2)CC1 | nt | nt | nt | nt | -36%
Cc1ccc(-c2nc(-c3cc4cccc(OCc5cccc(F)c5)c4oc3=O)no2)cc1 | nt | -7% | nt | nt | -10%
O=C(Nc1ccc(N2CCOCC2)cc1)c1cn2ccccc2n1 | 3% | 1.7µM* | ? | ? | ?
Cc1sc(NC(=O)c2cccs2)nc1-c1ccccc1 | 1% | 11µM* | ? | 25% | nt
COC(=O)c1cc(OC)c(OC)cc1NC(=O)c1cccc(OC)c1OC | -5% | -4% | -8% | 3% | -14%
CC(C)[C@H](NC(=O)CNC(=O)OC(C)(C)C)C(=O)N[C@H](C=O)C(C)C | nt | nt | nt | nt | -9%
Cc1ccc(CCNC(=O)c2ccc3c(c2)nc2n3CCOC2)cc1 | nt | -18% | nt | nt | nt
COC(=O)N/N=C(C)\C=C\c1ccco1 | 7% | -2% | 0% | -3% | 4%[1.84 µM]
Cc1ccc2c(c1)N(C(=O)CCC(=O)NCc1cccc(F)c1)CC(C)O2 (stereo not given) | nt | -7% | nt | nt | nt
COc1ccccc1NC(=O)Nc1nc(CC(=O)Nc2cccc(F)c2)cs1 | -9% | 17µM* | 8% | -6% | nt
Oc1cccc(-c2nc3ccc4ccccc4c3c3c2CCC3)c1 | 18% | 6µM* | ? | ? | ?
O=C(NC1CCCCCC1)C1CCN(C(=O)N2CCOc3ccc(Cl)cc32)CC1 | nt | 1% | nt | nt | nt
CCOc1ccc(CCNCc2c(C(=O)O)n(Cc3ccc(C)cc3)c3cc(OC)ccc23)cc1 | nt | -10% | nt | nt | nt
Cc1cc(/C=N\NC(=O)COc2cccc3cccnc23)c(C)n1-c1ccc(Br)cc1 | -2% | 4.8µM* | 0% | -4% | -45%
CCC(C(=O)Nc1cc(-c2nc3cccnc3s2)ccc1C)c1ccccc1 (stereo not given) | nt | 11µM* | nt | nt | nt
Cc1ccc(C(=O)Nc2cccc(N3C(=O)C4CCC(C)CC4C3=O)c2)cc1 (stereo not given) | 5% | 7.6µM* | 23% | 1% | nt
CCC1=C2CC[C@H]3C(=O)NC(=O)[C@H]3[C@H]2[C@@]2(C)C(=O)N(CC3CC3)C(=O)N2C1=O | nt | nt | nt | nt | 1%
Cc1ccc(-n2nc(C)c3cc(C(=O)O)sc32)cc1 | 3% | 19µM* | -4% | -1% | 8%
COc1cccc(OC)c1C(=O)Nc1nc(COc2ccccc2)cs1 | -8% | ? | -1% | 3% | -18%
c1ccc(-c2noc(-c3ccccc3-c3ccccc3)n2)cc1 | 0% | -14% | -5% | -2% | -11%
Cc1ccc(F)cc1N=Cc1c(O)c2ccccc2oc1=O | 3% | ? | 2% | -5% | nt
CC1C/C(=C/c2cccs2)C(=O)/C(=C/c2cccs2)C1 (stereo not given) | 0% | ? | 8% | -1% | -16%
CCN(CC)S(=O)(=O)c1cc(C(=O)NC2CCCCC2)ccc1C | ? | 7.6µM* | 4µM* | 2.8µM* | ?
CC(=O)c1cccc(NC(=O)c2ccc3ccccc3c2)c1 | ? | 1.9µM* | 2.8µM* | 3.2µM* | nt
Cc1ccccc1CNC(=O)c1c(C)oc2c1C1=NCCN1C=N2 | nt | 3% | nt | nt | nt
SMILES | ELG1 genotoxic | FLuc counter | Rab9 promoter act | NPC1 promoter act | SMN2 splice up
Cc1ccc(Nc2nc(N)nc(CSCCO)n2)cc1 | ? | 24µM* | 2µM* | ? | ?
Cn1c(=O)n(C)c2cc(N3CCCCC3)c(NC(=O)c3ccc(Cl)cc3)cc21 | nt | -5% | nt | nt | 3%
CC1=CC(=O)CC(C)(C)[C@]1(O)/C=C\C(C)=C\C(=O)O | nt | nt | nt | nt | -11%[9.22 µM]
Cc1cc(C)nc(Nc2nc(=O)c3ccccc3s2)n1 | 18µM* | 17µM* | ? | ? | ?
CCOc1ccc(CCNC(=O)CCc2c(C)nc3c(-c4ccccc4)c(C)nn3c2C)cc1OCC | nt | 2% | nt | nt | -5%
COc1ccc2sc(NC(=O)c3ccco3)nc2c1 | ? | 0.76µM* | 0.35µM* | 0.5µM* | ?
COc1ccccc1/C=C1\CCC(C2CCCC2)C1=O (stereo not given) | 15% | 19µM* | 21% | 18% | nt
N#C/C(=C(/O)COc1ccccc1)c1nc2ccccc2s1 | -6% | 19µM* | -1% | -1% | 2%
O=C(NCc1ccccc1)c1ccc2c(c1)N(Cc1ccccc1F)C(=O)c1ccccc1S2=O (stereo not given) | nt | -2% | nt | nt | 10%
CCCCC/C=C\C/C=C\CCCCCCCC(=O)NCCc1ccc(O)c(O)c1 | nt | nt | nt | nt | 6%
CCOc1ccc(/C=C/C(=O)c2c(O)cc(C)oc2=O)cc1 | 16% | 6.7µM* | ? | ? | nt
CS(=O)(=O)c1ccccc1C(=O)Nc1ccc(-c2nc3ccccc3[nH]2)cc1 | 11% | 13µM* | 3.5µM* | ? | nt
CC(Sc1ncccn1)C(=O)Nc1ccc2c(c1)OCCO2 (stereo not given) | 7% | -20% | 17% | 2% | nt
Cc1cc(C)cc(NC(=O)NCCn2nnc3cc(S(=O)(=O)N(C)C)ccc32)c1 | nt | -7% | nt | nt | nt
COc1ccc(-c2nsc3c(N4CCCC4)ncnc23)cc1 | nt | 0.13µM* | 0.11µM* | 4µM* | ?
COC(=O)c1cc(NS(=O)(=O)c2ccc3c(c2)OCCO3)ccc1Cl | nt | ? | nt | nt | -21%
C/C(=N\NC(=O)c1cc2ccccc2cc1O)c1cc2ccccc2o1 | -11% | 15µM* | 11% | 20% | nt
O=C(CCCOc1ccccc1)N1CCCCC1 | 0.46µM* | 1.5µM* | ? | 0.5µM* | 2.5µM*
O=C(c1cc(-c2cccc(Cl)c2)on1)N1CCCCCC1 | 21µM* | 11µM* | 2.8µM* | 2.5µM* | nt
COc1ccc2cc3cc(C(=O)NC4CC4)sc3nc2c1 | ? | 0.67µM* | 0.32µM* | 0.45µM* | nt
Clc1ccc(CN2CCCN(Cc3ccc(Cl)cc3)C2c2cc3ccccc3c3ccccc23)cc1 | nt | nt | nt | nt | -27%[9.22 µM]
CNc1nc(N/N=C/c2ccc([N+](=O)[O-])cc2)nc(Nc2ccccc2)n1 | -3% | ? | -3% | 0% | -30%
COc1ccc(OC)c(/C=C2\SC(N3CCCCC3)=NC2=O)c1 | 0% | 19µM* | -5% | 21% | nt
CC(C)CCNC(=O)c1ccc2c(c1)nc1n2CCCCC1 | nt | 6µM* | nt | nt | nt
